Bioassay records deposited in PubChem BioAssay by several laboratories.
NadD block: blocks S. aureus nicotinate mononucleotide adenylyltransferase; 360,000 compounds, 0.78% hits; AID 602399; purified NadD enzyme, colorimetric absorbance read-out; inhibition, % at 20 µM; in the data active = inhibition above about 26%
rCAG binder: molecules binding r(CAG) RNA repeats; r(CAG) RNA repeat, TO-PRO-1 dye displacement fluorescence; inhibition, % at 3 µM; 370,000 compounds, 1.3% hits;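 active = inhibition above the plate cutoff, the mean of all test compounds on that plate plus 3 SD, cut at about 35% in these data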;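 note: higher means more dye released from RNA so lower well fluorescence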
NR3A LBD binder: modulators (binders) of human NR3A ligand-binding domain; NR3A LBD differential scanning fluorimetry, Tm shift; 0% = protein alone, 100% = glycine-bound protein; Tm shift relative to glycine control, % at 25 µM; 340,000 compounds, 2.5% hits; AID 1259313;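 active = melting temperature shift of at least 10% of the positive control shift, at one fixed dose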
FAS TE block: blocks the thioesterase domain of human fatty acid synthase; AID 602261; P49327; recombinant FAS-TE, OMFH fluorogenic substrate, fluorescence endpoint; inhibition, % at 15 µM; 360,000 compounds, 0.67% hits;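 active = compounds whose normalised, plate-corrected inhibition of enzyme fluorescence in the single-dose primary screen is 50% or more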
FAS-TE inh conf: confirmation of human fatty acid synthase thioesterase inhibitors; 2,300 compounds, 45% hits; inhibition, % at 15 µM; recombinant FAS-TE, OMFH fluorogenic substrate, fluorescence; shares compounds with FAS TE block; AID 624325;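 active = compounds inhibiting the enzyme by at least 50% at 15 µM in any one of the replicates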
Numbers stand for hits; – = inactive; · = not tested or not shown. This is a sample that favours compounds with a hit; in the whole collection about 4.3% have one here.

SMILES | NadD block | rCAG binder | NR3A LBD binder | FAS TE block | FAS-TE inh conf
O=C(Nc1ccc(Cl)cc1)N1CCCN(c2ccc(C(F)(F)F)cc2[N+](=O)[O-])CC1 | – | – | – | 54 | –
O=[N+]([O-])c1c(NCCCO)cc(Sc2ccc(Cl)cc2)c2nonc12 | – | – | – | 61 | 49
C[C@H]1COc2c3ccccc3nn21 | · | – | · | · | ·
COC(=O)c1cc(C(=O)Nc2nnc(CC(C)(C)C)s2)cc([N+](=O)[O-])c1 | – | – | – | 52.5 | 58.7
O=S(=O)(NCCO)c1ccc2c(c1)Cc1cc(S(=O)(=O)NCCO)ccc1-2 | – | – | – | – | ·
COc1ccc(N2C(=O)c3n[nH]c(C)c3C2c2ccc(F)cc2)cc1 (stereo unspecified) | · | – | · | · | ·
COc1ccccc1C(=O)Nc1ccc(S(=O)(=O)N2CCc3ccccc32)cc1 | – | – | – | 51 | –
O=C(CC1C[C@H](C(=O)N2CCOCC2)[C@@]2(CCC3CCCC3)c3[nH]c4ccccc4c3CCN2C1=O)NCCc1ccccn1 (stereo partly specified) | – | – | – | 80 | 91
COC(=O)[C@]12C[C@H](CC(=O)N3CCCCC3)C(=O)N(Cc3ccc4c(c3)OCO4)C1=C[C@H](COCc1ccccc1)O[C@@H]2C | · | – | · | · | ·
Cc1ccccc1CS(=O)(=O)c1nnc([C@H](CC(C)C)NC(=O)OC(C)(C)C)o1 | – | – | – | 52 | 55
Cc1ccc2[nH]c(-c3cccc(F)c3)cc(=O)c2c1 | – | – | – | – | ·
O=C(/C=C/c1cc([N+](=O)[O-])ccc1OC(F)F)Nc1cccc2ccccc12 | – | – | 13 | 63 | 48
O=c1[nH]c(CN2CCN(S(=O)(=O)c3cccs3)CC2)nc2c(Br)cc(Br)cc12 | – | – | – | 55 | 38
Cc1onc(-c2c(Cl)cccc2Cl)c1-c1nc2cc(Cl)ccc2c(=O)o1 | – | – | – | 54 | –
COc1ccc([C@H]2/C=C\CN(S(=O)(=O)c3cccc4cccnc34)[C@@H](C)C(=O)N2Cc2ccc(F)cc2)cc1 | – | – | – | 78 | –
COc1ccc(CN(Cc2cc3cccc(C)c3n3nnnc23)C(=O)N2CCOCC2)cc1 | – | – | – | 50 | 47
COc1ccc2[nH]c3c(c2c1)CCN1C(=O)C(CC(=O)NCCc2ccccn2)C[C@H](C(=O)N2CCOCC2)[C@@]31CCC1CCCC1 (stereo partly specified) | – | – | – | 61 | 46
Cc1cccc(N2CCN(S(=O)(=O)c3ccc4c(c3)CC(C)N4C(=O)C3CC3)CC2)c1C (stereo unspecified) | – | – | – | 65 | –
COc1ccc(-c2nn(-c3ccccc3)cc2C(=O)N2CCN(S(=O)(=O)c3ccccc3[N+](=O)[O-])CC2)cc1 | – | – | – | 78 | –
COc1ccccc1NC(=O)c1c(NC(=O)CCC(=O)O)sc2c1CCCCC2 | – | – | – | – | ·
CCn1c(SCC(=O)N/N=C/c2cccc(Oc3ccccc3)c2)nnc1-c1ccccc1 | · | – | · | · | ·
CCCCCCCCNS(=O)(=O)CC1NCc2ccccc21 (stereo unspecified) | · | – | · | · | ·
O=S(=O)(/N=C(/Sc1ccccc1)c1ccccc1)c1ccccc1 | – | – | – | 57 | –
C=CCN=C1NC(c2cccc(C(F)(F)F)c2)C(C(=O)OC)=C(C)N1Cc1ccccc1C(F)(F)F (stereo unspecified) | · | – | · | · | ·
O=C(CC1C[C@H](C(=O)N2CCOCC2)[C@@]2(CCC3CCCC3)c3[nH]c4ccccc4c3CCN2C1=O)NCc1ccco1 (stereo partly specified) | – | – | – | 84 | 92
SMILES | NadD block | rCAG binder | NR3A LBD binder | FAS TE block | FAS-TE inh conf
O=C1[C@@H]2[C@@H](CN3CN(c4ccccc4)N=C(c4ccccc4)[C@@]23c2ccccc2)C(=O)N1c1ccccc1 | – | – | – | 57 | –
Cc1ccc(S(=O)(=O)N2C[C@H]3[C@H]4C(=O)N(c5ccccc5)C(=O)[C@H]4CC(=O)[C@H]3[C@@H]2c2cccc3ccccc23)cc1 | – | – | · | 84 | 46
Cn1c2c(c(=O)[nH]c1=O)C(c1ccc(O)cc1)C1=C(N2)c2ccccc2C1=O (stereo unspecified) | – | – | – | – | ·
CC(C)(C)c1ccc(-c2nnc(SCC(=O)Nc3ccccc3-c3ccccc3)n2Cc2ccco2)cc1 | · | – | · | · | ·
CCN(CC)C(=O)CC[C@H]1CC[C@]2(CCCN(Cc3cccc4ccccc34)C2)O1 | · | – | · | · | ·
CC(=O)N1C[C@H]2CON(C)[C@H]2C[C@H]1c1ccccc1-c1ccccc1 | · | – | · | · | ·
CN1C(=O)c2cc(NC(=O)Cc3cccs3)ccc2OC[C@@H]2O[C@@H](CC(=O)N[C@H]3CCN(Cc4ccccc4)C3)CC[C@@H]21 | · | – | · | · | ·
CCCCOC(=O)Nc1ccc(S(=O)(=O)Nc2nc(C)cc(C)n2)cc1 | – | – | – | – | ·
COC(=O)[C@]12C[C@H](CC(=O)NCC34CC5CC(CC(C5)C3)C4)C(=O)N(Cc3ccc(Cl)cc3Cl)C1=C[C@H](C(C)C)O[C@@H]2C1CC1 | · | – | · | · | ·
CC(=O)Nc1ccc(NC(=O)COc2ccc([N+](=O)[O-])cc2)cc1 | – | – | – | – | ·
COc1ccccc1/C=C(\NC(=O)c1ccc(OC)c(OC)c1)C(=O)Nc1ccc([N+](=O)[O-])cc1 | – | – | – | 86 | –
O=C1CC(c2ccc(O)cc2)Oc2cc(O)cc(O)c21 (stereo unspecified) | – | – | – | – | ·
CCCCNC(=O)C1CCCN1C(=O)NCc1ccccc1OC (stereo unspecified) | · | – | · | · | ·
CC(C)COc1ccc(-c2nn(-c3ccccc3)cc2/C=C2/SC(=S)N(CC(=O)O)C2=O)cc1 | – | – | – | 78 | –
COc1ccccc1-n1c2nc3ccccc3nc2c2c(=O)n(-c3cc(C)cc(C)c3)cnc21 | – | – | – | 92 | –
Cc1ccc(S(=O)(=O)N2[C@@H](c3ccc(C#N)cc3)C(C(=O)O)=C[C@H]2C(C)(C)C)cc1 | – | – | – | – | ·
CC(=O)N1C[C@@H](CO)[C@@H](N(C)C(=O)/C=C/c2ccccc2)C[C@H]1c1ccccc1 | · | – | · | · | ·
O=C(CCc1ccccc1)N[C@H]1[C@@H](OC(=O)c2ccco2)CCC[C@]12C(=O)N(Cc1ccccc1)c1ccccc12 | · | – | · | · | ·
Cc1c(C(=O)OCCOc2ccc(Br)cc2)sc(=S)n1C | – | – | – | 69 | 63
COc1ccc(/C=C/C(=O)Nc2nc(C)c(C(=O)N(C)C)s2)cc1 | – | – | – | – | ·
CC(C)(C)N(Cc1cn(Cc2ccccc2)nn1)S(=O)(=O)c1ccccc1Br | · | – | · | · | ·
O=C(CSc1nnc(-c2ccncc2)n1-c1ccc(Cl)cc1)c1ccc(Cl)c(Cl)c1 | · | – | · | · | ·
COc1ccccc1/C=C(\NC(=O)c1ccc(OC)c(OC)c1)C(=O)Nc1cccc([N+](=O)[O-])c1 | – | – | – | 88 | 44
COCCCNC(=O)CC1C[C@H](C(=O)N2CCOCC2)[C@@]2(CCC3CCCC3)c3[nH]c4ccc(OC)cc4c3CCN2C1=O (stereo partly specified) | – | – | – | 53 | 64
O=C(Nn1c(-c2ccc(Br)cc2)nc2ccccc2c1=O)c1ccc([N+](=O)[O-])cc1 | – | – | – | 65 | 45
COc1cc(/C=N/N(C)c2ccccc2)cc(Cl)c1O | – | – | – | 73.3 | 57.1
Cc1ccnc(NC(=O)c2ccc(S(=O)(=O)NCc3ccco3)cc2)c1 | – | – | – | – | ·
Cn1c(C(=O)O)c(CC(=O)Nc2ccccc2F)c2ccccc21 | – | – | – | – | ·
CCNC(=O)N(C)[C@H]1C[C@H]2c3[nH]c4c(-c5ccc6c(c5)OCO6)cccc4c3CCN2C(=O)[C@H]1[C@H](C)O | · | – | · | · | ·
